Assay results as given in PubChem BioAssay (EPA / NIEHS).
The source made the active and inactive calls. The calls were made as follows: active = hit-call score of the fitted dose curve at least 0.9, where 1 is the maximum; inactive = score below 0.9.

Columns and labels:
[1] = ATG_E_Box_CIS: Attagene CIS-FACTORIAL HepG2 Assay for human Enhancer Box (E-box) (AID 2282936); conditions: HepG2 E-box cis-reporter transcription, actives raise or lower the signal
In short: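 Endogenous transcription factor activity was sensed in human HepG2 liver cells through transfected cis-promoter reporter units. After 24 h of dosing, total RNA was reverse-transcribed and reporter cDNA resolved by capillary electrophoresis.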

[2] = ATG_M_61_CIS: Attagene CIS-FACTORIAL HepG2 Assay for M61 Transcription Factor (Internal Marker) (AID 2282937); conditions: HepG2 Attagene CIS-FACTORIAL M61 internal marker reporter; actives raise or lower the signal
In short: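 Cells were transfected with reporter units under cis-regulatory promoters, treated with chemicals for 24 h, then lysed for RNA. Reporter transcripts were quantified by RT-PCR and capillary electrophoresis, and activity was fitted bidirectionally against DMSO.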

[3] = ATG_EGR_CIS: Attagene CIS-FACTORIAL HepG2 Assay for human Early Growth Response 1 (EGR1) (AID 2282938); conditions: HepG2 Attagene CIS-FACTORIAL EGR reporter mRNA; actives raise or lower the signal
In short: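 Endogenous TF activity in HepG2 liver cells was gauged through cis-promoter reporter constructs transiently transfected. After 24 h dosing, reporter mRNA was quantified by RT-PCR and capillary electrophoresis, and curves fitted in both directions versus DMSO.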

[4] = ATG_M_19_CIS: Attagene CIS-FACTORIAL HepG2 Assay for M19 Transcription Factor (Internal Marker) (AID 2282939); conditions: HepG2 Attagene CIS-FACTORIAL M19 internal marker reporter; actives raise or lower the signal
In short: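 Background-control endpoint from a multiplexed HepG2 reporter panel. Cells carrying cis-regulated reporter constructs are treated 24 h, then reporter transcripts are amplified, fluorescently labelled and sized by capillary electrophoresis. DMSO defines baseline.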

[5] = ATG_ERE_CIS: Attagene CIS-FACTORIAL HepG2 Assay for Estrogen Response Element (ERE) (AID 2282940); conditions: HepG2 ERE cis-reporter, Attagene RNA transcript; actives raise or lower the signal
In short: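 Cells used were human hepatoma HepG2, transfected with multiple reporter transcription units under cis-regulatory promoters. Reporter mRNA, read 24 h post-dosing via fluorescent RT-PCR products on capillary electrophoresis, was fitted bidirectionally relative to DMSO.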

[6] = ATG_Ets_CIS: Attagene CIS-FACTORIAL HepG2 Assay for human Erythroblast Transformation Specific (ETS) (AID 2282941); conditions: HepG2 ETS cis-reporter transcription, actives raise or lower the signal
In short: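 Cis-regulated reporter mRNA induction in HepG2 (transient transfection), 24 h exposure, RT-PCR plus capillary electrophoresis detection; DMSO serves as negative control and baseline.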

[7] = biological target: Hepatocyte nuclear factor 3-beta (Homo sapiens) (UniProt Q9Y261); experiment: ATG_FoxA2_CIS: Attagene CIS-FACTORIAL HepG2 Assay for human Forkhead box A2 (FOXA2) (AID 2282942); conditions: HepG2 cis-reporter transcription factor activity, 24 h; actives raise or lower the signal
Sequence of Hepatocyte nuclear factor 3-beta (Homo sapiens) (Q9Y261 whole entry, looked up): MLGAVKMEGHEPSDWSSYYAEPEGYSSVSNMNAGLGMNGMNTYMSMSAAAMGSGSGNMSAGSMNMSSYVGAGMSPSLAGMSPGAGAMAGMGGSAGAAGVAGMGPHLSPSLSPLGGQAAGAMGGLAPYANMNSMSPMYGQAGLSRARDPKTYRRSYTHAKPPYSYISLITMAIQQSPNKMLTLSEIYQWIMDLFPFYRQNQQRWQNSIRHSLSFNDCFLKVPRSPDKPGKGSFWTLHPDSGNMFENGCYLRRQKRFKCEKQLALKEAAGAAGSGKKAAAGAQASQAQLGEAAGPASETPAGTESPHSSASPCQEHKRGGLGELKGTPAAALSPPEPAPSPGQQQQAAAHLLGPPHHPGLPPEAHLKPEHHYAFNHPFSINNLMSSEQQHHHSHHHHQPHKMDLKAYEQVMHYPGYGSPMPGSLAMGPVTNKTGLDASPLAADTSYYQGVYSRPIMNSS
In short: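 Endogenous transcription factor activity was read in HepG2 cells carrying transiently transfected cis-promoter reporter units. After 24 h dosing, reporter mRNA was quantified by RT-PCR and capillary electrophoresis, and values fitted bidirectionally versus DMSO.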

[8] = ATG_FoxO_CIS: Attagene CIS-FACTORIAL HepG2 Assay for human Forkhead box O (FoxO) (AID 2282943); conditions: HepG2 Attagene cis-reporter, FoxO element, mRNA; actives raise or lower the signal
In short: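 Values reflect reporter mRNA induction or loss in HepG2 cells 24 h post-dosing, fitted bidirectionally with DMSO as negative control and baseline. Detection used RT-PCR and fluorescence capillary electrophoresis.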

[9] = ATG_GLI_CIS: Attagene CIS-FACTORIAL HepG2 Assay for human Zinc Finger Protein GLI1 (AID 2282945); conditions: HepG2, Attagene cis-factorial reporter mRNA, GLI element; actives raise or lower the signal
In short: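 HepG2 cells transiently transfected with cis-promoter multiplexed reporter units report endogenous transcription factor activity. After 24 h chemical exposure, reporter mRNA was quantified by RT-PCR, 6-FAM labelling, HpaI digestion and capillary electrophoresis, with bidirectional fitting against DMSO.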

[10] = ATG_GATA_CIS: Attagene CIS-FACTORIAL HepG2 Assay for human GATA Binding Protein (AID 2282944); conditions: HepG2 GATA cis-element reporter, Attagene multiplex mRNA; actives raise or lower the signal
In short: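 Endogenous transcription factor activity was captured through cis-promoter-driven reporters in transfected HepG2 cells. After 24 h exposure, reporter transcripts were quantified by RT-PCR with fluorescent capillary electrophoresis, and responses fitted both directions against DMSO.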

Measured: AC50

O=C(Nc1ccccc1)c1ccccc1O
active: [5] 63.1 µM | [6] 100 µM
not listed: [10]
inactive: all other assays above

O=C(O)CCCCCCCCCC(=O)O
active: [5] 22 µM
inactive: all other assays above

COCC(C)N (configuration not stated)
inactive: all assays above

CCCCC(CC)COC(=O)c1ccccc1 (configuration not stated)
active: [5] 37.3 µM
inactive: all other assays above

CCc1nccnc1C
inactive: all assays above

Cn1c([N+](=O)[O-])cnc1COC(N)=O
inactive: all assays above

C1=Cc2ccccc2C1
active: [5] 44.3 µM
inactive: all other assays above

N=c1ccn2c(n1)O[C@H]1[C@H](O)[C@@H](CO)O[C@H]12
not listed: [10]
inactive: all other assays above

OC1OCCOC1O (configuration not stated)
inactive: all assays above

CCCCOCCOC(=O)COc1nc(Cl)c(Cl)cc1Cl
active: [5] 26.2 µM
inactive: all other assays above

CC1OC1C1CCC2(C)OC2C1 (configuration not stated)
inactive: all assays above

COC(=O)c1ccccc1OC
inactive: all assays above

COCc1c(C(C)C)nc(C(C)C)c(/C=C/[C@@H](O)C[C@@H](O)CC(=O)O)c1-c1ccc(F)cc1
inactive: all assays above

O=C1OC(=O)c2cc(Oc3ccc4c(c3)C(=O)OC4=O)ccc21
inactive: all assays above

CCOC(=O)CC
inactive: all assays above

CCCCCCCCCCCCCCCC(=O)OCC
inactive: all assays above

Cc1ccc([N+](=O)[O-])cc1S(=O)(=O)O
active: [8] 153 µM
inactive: all other assays above

Nc1nc2ccccc2[nH]1
active: [5] 77.9 µM
inactive: all other assays above

CCOC(=O)[C@H](C)O
inactive: all assays above

CC(C)c1ccc2c(C(C)C)cc(C(C)C)c(S(=O)(=O)O)c2c1
active: [5] 49.7 µM
inactive: all other assays above

O=S1(=O)OC(c2ccc(O)cc2)(c2ccc(O)cc2)c2ccccc21
active: [5] 53.4 µM
inactive: all other assays above

ON(Cc1ccccc1)Cc1ccccc1
inactive: all assays above

CCCC(C)CCC(C)=O (configuration not stated)
inactive: all assays above

CC(=O)NS(=O)(=O)c1ccc(N)cc1
inactive: all assays above

COc1c2ccoc2cc2oc(=O)ccc12
inactive: all assays above

C=C1C2CCC(C2)C1(C)C (configuration not stated)
inactive: all assays above

O=C(Nc1cccc(C(F)(F)F)c1)c1cc(Br)cc(Br)c1O
active: [1] 77.6 µM | [3] 25.5 µM | [9] 83 µM
inactive: all other assays above

C=COCCCC
inactive: all assays above

C=CC(C)(CCC=C(C)C)OC(=O)CC(C)C (configuration not stated)
active: [5] 74.1 µM
inactive: all other assays above

CC=CCO
inactive: all assays above

CCC(C)C=O (configuration not stated)
inactive: all assays above

CC(C)=CCCC(C)C=O (configuration not stated)
inactive: all assays above

O=C1CCCCCN1SSN1CCCCCC1=O
active: [1] 182 µM | [3] 162 µM | [9] 155 µM
not listed: [10]
inactive: all other assays above

NCCCN1CCN(CCCN)CC1
inactive: all assays above

CC(C)(C)c1ccc(OC(=O)c2ccccc2O)cc1
active: [5] 7.32 µM
inactive: all other assays above

O=C1C(N(CO)C(=O)NCO)N(CO)C(=O)N1CO (configuration not stated)
inactive: all assays above

CCCCNc1ccc(NCCCC)c2c1C(=O)c1ccccc1C2=O
inactive: all assays above

CCN(CC)c1ccc(C(=O)c2ccccc2C(=O)O)c(O)c1
inactive: all assays above

CCCCCCCCCCOS(=O)(=O)O
inactive: all assays above

[Cl][Nd]([Cl])[Cl]
inactive: all assays above

COc1cc(C)ccc1C(C)C
not listed: [10]
inactive: all other assays above

CCCCCCCCCCCCCCCC[N+](C)(C)CC
active: [1] 13.5 µM
not listed: [10]
inactive: all other assays above

O=C(/C=C/C=C/c1ccc2c(c1)OCO2)N1CCCCC1
active: [3] 100 µM
not listed: [7]
inactive: all other assays above

CN1C(=O)N(C)C(O)C1O (configuration not stated)
not listed: [10]
inactive: all other assays above

CCCCCCCCCCCCCCCCCC#N
not listed: [7]
inactive: all other assays above

CCCCCCCCCCCSCC(=O)O
active: [1] 100 µM | [3] 82.6 µM
not listed: [7]
inactive: all other assays above

CC=CC(=O)N(CC)c1ccccc1C
not listed: [10]
inactive: all other assays above

CN(C)c1ccc(N=Nc2ccccc2C(=O)O)cc1
active: [1] 15.6 µM | [3] 47.4 µM | [8] 66.9 µM
not listed: [7]
inactive: all other assays above

CC1(C)O[C@@H]2C[C@H]3[C@@H]4C[C@H](F)C5=CC(=O)CC[C@]5(C)[C@H]4[C@@H](O)C[C@]3(C)[C@]2(C(=O)CO)O1
not listed: [7]
inactive: all other assays above

C[C@]12C=CC(=O)C=C1CC[C@@H]1[C@@H]2[C@@H](O)C[C@@]2(C)[C@H]1CC[C@]2(O)C(=O)CO
not listed: [10]
inactive: all other assays above
